Our source for the growth values is PubChem BioAssay (NCI).

Compounds without any hit were thinned out: in the full panel of roughly 83,000, 20% have a hit.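 Compound tested at a single concentration for 48 hours in 96-well plates; a percent growth value below 10 was scored as active.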 Values without a mark were called inactive. The source made the active and inactive calls.

Holding throughout (assay): NCI-60 one-dose screen, 48 h (100 = growth as untreated, 0 = no growth, -100 = all killed)
The test system of one assay is NCI-H23 lung. To be noted: 10 µM unless noted.
The subject of another assay is NCI-H226 lung. To be noted: 10 µM unless noted.
The subject of a further assay is NCI-H322M lung. The settings on record: 10 µM unless noted.
The next assay relates to NCI-H460 lung. The settings on record: 10 µM unless noted.
The subject of a further assay is HOP-92 NSCLC. The settings on record: 10 µM.
In another assay the test system is NCI-H522 lung. The settings on record: 10 µM.
Another assay has as its system A549/ATCC NSCLC. To be noted: 10 µM unless noted.
A further assay relates to 786-0 renal. The settings on record: 10 µM unless noted.
The next assay has as its system COLO 205 colon. To be noted: 10 µM unless noted.

Consider `COC1NC(Cl)=C(C#N)C(C#N)(C#N)C1(C)C` (stereo not given), for which the growth in the assay with NCI-H23 lung is 108%; in the assay with NCI-H226 lung it was 108%; in the assay on NCI-H322M lung it was 121%; with NCI-H460 lung, 114%; in the assay with HOP-92 NSCLC, 97.2%; in the assay with NCI-H522 lung, 104%. Moreover, the growth in the assay with A549/ATCC NSCLC was 109%; with 786-0 renal, 87.2%; with COLO 205 colon it was 124%.

`Cc1ccc2c(c1)C(=O)CCS2`: the growth in the assay with NCI-H23 lung is 100%; with NCI-H226 lung, 101%; with NCI-H322M lung, 93.5%; in the assay on NCI-H460 lung it was 117%; with HOP-92 NSCLC, 89.1%; in the assay on NCI-H522 lung, 95.2%. The growth with A549/ATCC NSCLC was 97.2%; with 786-0 renal, 101%; in the assay with COLO 205 colon, 98.2%.

For the compound `CCC(C)C1NC(=O)C(CC(C)C)NC(=O)C(C)NC(=O)C(C(C)C)NC(=O)C(CCCCN)NC(=O)C(CC(C)C)NC(=O)C(C(C)C)NC(=O)[C@H](C)NC(=O)C(C(C)CC)NC(=O)C(CCCN=C(N)N)NC(=O)C(CCCCN)NC(=O)C(CCCN=C(N)N)NC(=O)C(CCCCN)NC(=O)C([C@H](C)CC)NC(=O)C(CCCCN)NC1=O` (stereo not given in full), the growth was 8.22% (active) in the assay on NCI-H23 lung; 44.9% in the assay on NCI-H226 lung; 64.9% in the assay on NCI-H322M lung; 4.91% (active) with NCI-H460 lung; -21.8% (active) with HOP-92 NSCLC; -5.53% (active) with NCI-H522 lung. The growth was 22.3% in the assay on A549/ATCC NSCLC, 10.5% in the assay with 786-0 renal and -73% (active) in the assay on COLO 205 colon.

Regarding `Oc1ccc(CN(Cc2ccc(C(F)(F)F)cc2)Cc2ccc(O)c3ncccc23)c2cccnc12`, the growth is 17.4% in the assay on NCI-H23 lung; 18.3% with NCI-H226 lung; 31.5% in the assay with NCI-H322M lung; 1.74% (active) in the assay with NCI-H460 lung; -3.41% (active) in the assay with HOP-92 NSCLC; 3.25% (active) in the assay on NCI-H522 lung. The figures for the growth in the assay on A549/ATCC NSCLC, in the assay on 786-0 renal and in the assay with COLO 205 colon were 1.19% (active), 11.4% and 19.6%, respectively.

Regarding `COCC(=O)NNc1[nH]c(-c2ccc(OC)cc2)cc1C#N`, the growth in the assay with NCI-H23 lung is 100%; with NCI-H226 lung, 106%; in the assay on NCI-H322M lung, 33.4%; with NCI-H460 lung, 117%; in the assay on HOP-92 NSCLC, 95.4%; in the assay on NCI-H522 lung, 104%. Further, the growth in the assay with A549/ATCC NSCLC was 112%; in the assay with 786-0 renal, 95.3%; in the assay on COLO 205 colon, 115%.

On to `CCOC(=O)c1c2c(cn1Cc1ccccc1)-c1oncc1CC2`, for which the growth in the assay on NCI-H23 lung was 106%; in the assay with NCI-H226 lung, 79.4%; in the assay with NCI-H322M lung it was 92.8%; with NCI-H460 lung, 112%; with HOP-92 NSCLC it was 61.8%; with NCI-H522 lung it was 99%. The growth with A549/ATCC NSCLC is 95.1%; in the assay on 786-0 renal, 83.9%; with COLO 205 colon, 123%.

With `CCC(C)C1NC(=O)C(CCCCN)NC(=O)C(CCCCN)NC(=O)C(CC(C)C)NC(=O)C(CCCCN)NC(=O)C(C(C)CC)NC(=O)C(C(C)C)NC(=O)C(C(C)CC)NC(=O)C(CCCCN)NC(=O)C(CCCCN)NC(=O)C(C)NC(=O)C(CCCCN)NC(=O)C(CC(C)C)NC1=O` (stereo not given), the growth with NCI-H23 lung is 16.6%; in the assay with NCI-H226 lung, 46.8%; in the assay with NCI-H322M lung, 82%; with NCI-H460 lung, 14.8%; in the assay with HOP-92 NSCLC it was -9.52% (active); in the assay with NCI-H522 lung, 9.29% (active). For the same compound, the results for the growth with A549/ATCC NSCLC, with 786-0 renal and in the assay with COLO 205 colon were 20.2%, 20.8% and -59.4% (active), respectively.

For `Nc1ccc(S(=O)(=O)Nc2cc(F)cc(F)c2)cc1`, the growth with NCI-H23 lung was 111%; in the assay on NCI-H226 lung, 104%; in the assay on NCI-H322M lung it was 114%; in the assay on NCI-H460 lung, 110%; in the assay with HOP-92 NSCLC it was 99.9%; in the assay with NCI-H522 lung, 94.9%. For the same compound, the growth in the assay on A549/ATCC NSCLC is 119%; with 786-0 renal it was 99.7%; with COLO 205 colon it was 112%.

For `CCN(CC)CCCC(C)Nc1c(C)cnc2cc(Cl)c(C)cc12` (stereo not given), the growth in the assay on NCI-H23 lung is 91.9%; with NCI-H226 lung it was 96.2%; in the assay with NCI-H322M lung, 87.6%; in the assay with NCI-H460 lung, 90.2%; in the assay with HOP-92 NSCLC, 70.4%; with NCI-H522 lung, 82.3%. Also, the growth in the assay with A549/ATCC NSCLC is 103%; in the assay on 786-0 renal it was 64.7%; in the assay with COLO 205 colon, 72.2%.

For `CCCOC(=O)c1c(C)n(C)c2scc[n+]12`, the growth in the assay on NCI-H23 lung is 29%; in the assay on NCI-H226 lung it was 87.2%; with NCI-H322M lung, 51.2%; in the assay on NCI-H460 lung it was 110%; in the assay with HOP-92 NSCLC it was 30.1%; in the assay with NCI-H522 lung it was 79.2%. Besides, the growth was 62.9% in the assay on A549/ATCC NSCLC, 62.9% in the assay with 786-0 renal and 84.9% in the assay on COLO 205 colon.

Consider `COc1ccc(C2=NN(C(=O)c3cc(-c4ccc(C)cc4)nc4ccccc34)C(c3cc(-c4ccccc4)nn3-c3ccccc3)C2)cc1` (stereo not given), for which the growth in the assay with NCI-H23 lung was 90.4%; in the assay with NCI-H226 lung, 83.4%; in the assay with NCI-H322M lung, 84.6%; in the assay with NCI-H460 lung it was 74.5%; in the assay on HOP-92 NSCLC it was 86.6%; in the assay with NCI-H522 lung, 82.9%. Further, the figures for the growth with A549/ATCC NSCLC, with 786-0 renal and in the assay on COLO 205 colon were 89.1%, 95.6% and 106%, respectively.

On to `COc1cc(NC(=O)CSc2nc3ccc(Cl)cc3c(=O)n2-c2ccc(F)cc2)cc(OC)c1OC`, for which the growth in the assay on NCI-H23 lung is 85.2%; in the assay with NCI-H226 lung, 83.2%; in the assay on NCI-H322M lung it was 86.9%; in the assay on NCI-H460 lung it was 91.3%; with HOP-92 NSCLC, 36%; in the assay with NCI-H522 lung, 79.5%. For the same compound, the growth with A549/ATCC NSCLC was 83.8%; in the assay on 786-0 renal, 75.2%; in the assay with COLO 205 colon, 107%.

For the compound `CC(=O)Nc1nc(C)c(C(=O)N/N=C/c2cccs2)s1`, the growth is 103% with NCI-H23 lung; 86.9% in the assay with NCI-H226 lung; 111% with NCI-H322M lung; 102% in the assay with NCI-H460 lung; 42.6% in the assay with HOP-92 NSCLC; 94.8% in the assay with NCI-H522 lung. For the same compound, the growth in the assay on A549/ATCC NSCLC was 101%; in the assay with 786-0 renal, 94.3%; in the assay on COLO 205 colon it was 101%.

As to `COC1(OC)N=C(N)C2(C#N)C3(C(=O)Nc4ccccc43)C12C#N` (stereo not given), the growth is 81.6% in the assay on NCI-H23 lung; 62.5% in the assay with NCI-H226 lung; 105% in the assay with NCI-H322M lung; 104% with NCI-H460 lung; 73% with HOP-92 NSCLC; 80.7% in the assay on NCI-H522 lung. For the same compound, the growth in the assay on A549/ATCC NSCLC was 104%; in the assay with 786-0 renal, 94.3%; in the assay with COLO 205 colon, 116%.

`CCC(C)(C)c1ccc(OCCCCCCN2CCNCC2)cc1`: the growth was 60% with NCI-H23 lung; 92.7% in the assay on NCI-H226 lung; 76.1% in the assay on NCI-H322M lung; 17.7% in the assay on NCI-H460 lung; 51.3% in the assay on HOP-92 NSCLC; 95.5% with NCI-H522 lung. Moreover, the growth with A549/ATCC NSCLC is 53.5%; in the assay with 786-0 renal, 59.5%; with COLO 205 colon it was -50% (active).
